# PubChem BioAssay AID1822 (The Scripps Research Institute Molecular Screening Center, 2009)
# Among all 290,000 compounds or so, about 3,500 (1.2%) were called active. What follows is part of a selection rich in actives, with near analogues and random picks from the rest. Values without a mark were called inactive.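 Rule for the calls: active = inhibition above the campaign mean inhibition over all tested compounds plus 3 SD (cut at about 28% in these data); inactive = the rest.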
# System: M18 aspartyl aminopeptidase (Plasmodium falciparum 3D7)
# Experiment: PfM18AAP inhibitors, malaria aminopeptidase, primary screen, biochemical, QFRET, recombinant enzyme (AID 1822);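 note: 0% = plate median of test compound wells and 100% = 2 mM ZnCl2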
# Conditions: H-Glu-NHMec fluorogenic cleavage, at 7.35 µM, hits give high values
row,Compound,inhibition
1,O=CN1CCN(C(=O)c2ccc(Br)o2)CC1,-0.01%
2,O=c1c2cc(-c3ccccc3)sc2nc2n1N=C(c1cccs1)CS2,6.06%
3,Cc1nc2ccccc2n1CC(=O)N/N=C/c1cccnc1,0.09%
4,OCCN1CCN(C(=S)c2ccc(-c3ccccc3)cc2)CC1,50% (active)
5,N#Cc1c(-c2ccccc2)nc(SCc2cccc(C(F)(F)F)c2)[nH]c1=O,0.63%
6,CCN(CC)c1ccc2oc(=O)c(C)nc2c1,55.5% (active)
7,CC(C(=O)Nc1ccc(O)c(C(=O)O)c1)N1C(=O)/C(=C/c2cccs2)SC1=S (stereo not drawn),30.4% (active)
8,Cc1ccc(-c2cc(C(=O)NCc3cn(C)nc3C)c3cc(Br)ccc3n2)cc1,0.33%
9,COc1ccc(-c2csc(NC3OC(=O)c4ccccc43)n2)cc1 (stereo not drawn),3.33%
10,CSCC[C@H](NC(=O)N1CCn2c1nc1ccccc12)C(=O)NC1CCCCC1,2.15%
11,S=c1[nH]nc2c3c4c(sc3ncn12)CCCC4,38.3% (active)
12,Cc1cc2ccccc2n1CCC(=O)O,10.5%
13,CCOC(=O)N1CCN(C(=O)c2ccc3c(=O)n(CCc4ccc(OC)c(OC)c4)c(=O)[nH]c3c2)CC1,4.45%
14,CCN(CC)c1ccc(NC(=O)CCc2nnc3ccc(N4CCCCC4)nn23)c(C)c1,34.1% (active)
15,Cc1cc(C)nc(Nc2ncn[nH]2)n1,70.4% (active)
16,O=C1CCN(CCCc2ccccc2)CCN1CCO,10.1%
17,N#C/C(=C\c1ccc(-c2cccc([N+](=O)[O-])c2)o1)C(=O)NCCN1CCOCC1,2.81%
18,Oc1ccc(N=Cc2sc3ccccc3c2Cl)cc1,21.1%
19,CCC(C)NC(=O)CSC1=Nc2ccccc2C2=NC(CCC(=O)NCc3ccco3)C(=O)N12 (stereo not drawn),-0.47%
20,COc1ccc(NC(=O)C2CCN(S(=O)(=O)c3ccc4[nH]c(=O)oc4c3)CC2)c(OC)c1,2.9%
21,Cc1ccc(OCC(=O)Nc2ccc(C(=O)O)cc2NC(=O)COc2ccc(C)c(C)c2)cc1C,0.26%
22,Cc1ccsc1/C=N/NC(=O)Cc1cc(=O)[nH][nH]1,1.38%
23,NS(=O)(=O)c1ccc(NC(=S)N2CCCC2)cc1,0.47%
24,Cc1ccc(NC2CCCN(C(=O)CCC3(C)CC3)C2)cc1C (stereo not drawn),12.1%
25,Cc1[nH]c(C)c(S(=O)(=O)N2CCC(C)CC2)c1C(=O)N1CCCC1,-4.62%
26,COc1ccc(C(=O)CSc2nnc(COc3ccccc3)n2Cc2ccco2)cc1,-6.68%
27,CCOC(=O)/C(C#N)=C/c1ccc(N2CCCCC2)cc1,0.72%
28,COc1ccc(/C=C/C(=O)Nc2cccnc2)cc1OC,-3.57%
